From PubChem BioAssay (NCI)
This is part of a sample that, as a whole, favours compounds with a hit. Of some 79,000 tested, about 15% had one in any assay. A number with no mark means an inactive call. Activity calls are given as the source filed them. No stated cut-off is given here; in the data, active means growth inhibition above about 70%; inactive means the rest.

Columns and labels:
[1] = NCI Yeast Anticancer Drug Screen. Data for the rad52 strain (AID 147);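 further: 0% = growth of vehicle-treated control cultures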; details: S. cerevisiae rad52 mutant growth inhibition, stronger effect = higher value
Outline: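 The repair-mutant yeast strain was incubated with compounds, then growth was read and inhibition derived relative to vehicle.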

[2] = NCI Yeast Anticancer Drug Screen. Data for the wt1 strain (AID 149);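 further: 0% = growth of vehicle-treated wt1 cultures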; details: S. cerevisiae wt1 strain (SPY 50644) growth inhibition, stronger effect = higher value
Outline: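 The wt1 strain was treated with compounds, and growth was compared with vehicle-treated cultures to give inhibition.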

[3] = NCI Yeast Anticancer Drug Screen. Data for the rad50EPP+ strain (AID 151);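 further: 0% = growth of vehicle-treated control cultures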; details: S. cerevisiae rad50 mutant strain, stronger effect = higher value
Outline: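 Vehicle-normalised growth inhibition; rad50EPP+ yeast strain, altered in DNA damage repair, compound-treated.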

[4] = NCI Yeast Anticancer Drug Screen. Data for the rad50 strain (AID 155);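 further: 0% = growth of vehicle-only cultures of the same strain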; details: S. cerevisiae rad50 strain growth inhibition, stronger effect = higher value
Outline: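 Cells are treated with compound, grown, and their growth is then scored against vehicle-only cultures of the same repair-deficient yeast strain.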

[5] = NCI Yeast Anticancer Drug Screen. Data for the mec2-1 strain (AID 157); details: S. cerevisiae mec2-1 strain, stronger effect = higher value
Outline: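 Mutant yeast (mec2-1) grown with compound; growth inhibition relative to vehicle control reported.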

[6] = NCI Yeast Anticancer Drug Screen. Data for the rad14 strain (AID 159);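 further: 0% = growth of vehicle-treated control cultures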; details: S. cerevisiae rad14 strain growth inhibition, stronger effect = higher value
Outline: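 Readout: yeast growth inhibition, referenced to vehicle-only cultures. Strain bears a defined alteration in DNA damage repair.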

[7] = NCI Yeast Anticancer Drug Screen. Data for the CLN2oe strain (AID 163);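 further: 0% = growth of vehicle-only control cultures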; details: S. cerevisiae CLN2oe strain, stronger effect = higher value
Outline: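 Compounds are applied to yeast harbouring a defined cell-cycle control change; reduced growth compared with vehicle-treated controls gives the value.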

[8] = NCI Yeast Anticancer Drug Screen. Data for the bub3 strain (AID 167); details: S. cerevisiae bub3 mutant strain, stronger effect = higher value
Outline: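 Part of a panel of yeast mutants defective in DNA damage repair or cell cycle regulation. Each strain is grown with compound, and inhibition is calculated relative to solvent-treated cultures.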

[9] = NCI Yeast Anticancer Drug Screen. Data for the wt2 strain (AID 169);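 further: 0% = growth of vehicle-treated yeast cultures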; details: S. cerevisiae wt2 strain growth inhibition, stronger effect = higher value
Outline: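 Against vehicle-treated controls, the growth of yeast exposed to each compound was compared, and the inhibition was recorded.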

[10] = NCI Yeast Anticancer Drug Screen. Data for the mlh1 strain (AID 171);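 further: 0% = growth of vehicle-treated control cultures of the same strain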; details: S. cerevisiae mlh1 strain growth inhibition, stronger effect = higher value
Outline: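 Measured: yeast growth. Reference: vehicle-treated controls. Organism: strain with a defined alteration affecting DNA damage repair or cell cycle control, treated with compound.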

[11] = NCI Yeast Anticancer Drug Screen. Data for the sgs1 strain (AID 173);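 further: 0% = growth of vehicle-only control cultures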; details: S. cerevisiae sgs1 mutant, stronger effect = higher value
Outline: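 Each compound was added to cultures of the altered yeast strain. Growth was recorded, and inhibition was derived by comparison with vehicle controls.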

[12] = NCI Yeast Anticancer Drug Screen. Data for the rad18 strain (AID 177); details: S. cerevisiae rad18 mutant growth inhibition, stronger effect = higher value
Outline: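 Vehicle-treated cultures served as the baseline for scoring compound-induced growth inhibition in DNA-repair-mutant yeast.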

[13] = NCI Yeast Anticancer Drug Screen. Data for the sgs1 mgt1 strain (AID 161);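 further: 0% = growth of cultures given vehicle only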; details: S. cerevisiae sgs1 mgt1 strain, stronger effect = higher value
Outline: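 Compounds are added to genetically altered yeast, and growth is compared with cultures given vehicle alone to give percent inhibition.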

[14] = NCI Yeast Anticancer Drug Screen. Data for the cln2 rad14 strain (AID 165);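 further: 0% = growth equal to vehicle treated cultures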; details: S. cerevisiae cln2 rad14 strain, stronger effect = higher value
Outline: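 Readout is yeast growth inhibition versus vehicle-treated controls, using a strain with cln2 and rad14 alterations exposed to compound.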

[15] = NCI Yeast Anticancer Drug Screen. Data for the mlh1 rad18 strain (AID 175); details: S. cerevisiae mlh1 rad18 strain growth inhibition, stronger effect = higher value
Outline: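 Genetically defined yeast (DNA repair-deficient) exposed to compounds; growth inhibition determined relative to vehicle.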

[16] = at 5.0 µM (retest, dose inferred, filed as 0.5)
[17] = at 50.0 µM (retest, dose inferred, filed as 5.0)

In the case of CN(C)/N=N/c1nc[nH]c1C(N)=O, the growth inhibition ([1]; at 1.2 µM) was -2%, the growth inhibition ([1]; at 3.7 µM) was 1% and the growth inhibition ([1]; at 11.0 µM) was 8%. The growth inhibition ([1]; at 33.0 µM) was 31%, the growth inhibition ([1]; at 100.0 µM) was 95% (active) and the growth inhibition ([2]; at 1.2 µM) was 0%. For the same molecule, the growth inhibition ([2]; at 3.7 µM) was -1%, the growth inhibition ([2]; at 11.0 µM) was -3% and the growth inhibition ([2]; at 33.0 µM) was -1%. For the same molecule, the growth inhibition ([2]; at 100.0 µM) was 88% (active), the growth inhibition ([3]; at 1.2 µM) was -3% and the growth inhibition ([3]; at 3.7 µM) was -2%. The growth inhibition ([3]; at 11.0 µM) was 0%, the growth inhibition ([3]; at 33.0 µM) was 8% and the growth inhibition ([3]; at 100.0 µM) was 32%. The growth inhibition ([4]; at 1.2 µM) was -2%, the growth inhibition ([4]; at 3.7 µM) was 0% and the growth inhibition ([4]; at 11.0 µM) was 7%. The growth inhibition ([4]; at 33.0 µM) was 20%, the growth inhibition ([4]; at 100.0 µM) was 97% (active) and the growth inhibition ([5]; at 1.2 µM) was 0%. The growth inhibition ([5]; at 3.7 µM) was 0%, the growth inhibition ([5]; at 11.0 µM) was 1% and the growth inhibition ([5]; at 33.0 µM) was 5%. For the same molecule, the growth inhibition ([5]; at 100.0 µM) was 98% (active), the growth inhibition ([6]; at 1.2 µM) was -2% and the growth inhibition ([6]; at 3.7 µM) was -2%. The growth inhibition ([6]; at 11.0 µM) was 0%, the growth inhibition ([6]; at 33.0 µM) was -1% and the growth inhibition ([6]; at 100.0 µM) was 98% (active). The growth inhibition ([7]; at 1.2 µM) was 1%, the growth inhibition ([7]; at 3.7 µM) was 2% and the growth inhibition ([7]; at 11.0 µM) was 0%. For the same molecule, the growth inhibition ([7]; at 33.0 µM) was 0%, the growth inhibition ([7]; at 100.0 µM) was 99% (active) and the growth inhibition ([8]; at 1.2 µM) was 2%. For the same molecule, the growth inhibition ([8]; at 3.7 µM) was 1%, the growth inhibition ([8]; at 11.0 µM) was -2% and the growth inhibition ([8]; at 33.0 µM) was 46%. For the same molecule, the growth inhibition ([8]; at 100.0 µM) was 96% (active), the growth inhibition ([9]; at 1.2 µM) was -5% and the growth inhibition ([9]; at 3.7 µM) was -1%. For the same molecule, the growth inhibition ([9]; at 11.0 µM) was -2%, the growth inhibition ([9]; at 33.0 µM) was -2% and the growth inhibition ([9]; at 100.0 µM) was 98% (active). For the same molecule, the growth inhibition ([10]; at 1.2 µM) was -2%, the growth inhibition ([10]; at 3.7 µM) was -2% and the growth inhibition ([10]; at 11.0 µM) was 0%. The growth inhibition ([10]; at 33.0 µM) was 0%, the growth inhibition ([10]; at 100.0 µM) was 97% (active) and the growth inhibition ([11]; at 1.2 µM) was -1%. For the same molecule, the growth inhibition ([11]; at 3.7 µM) was -2%, the growth inhibition ([11]; at 11.0 µM) was 1% and the growth inhibition ([11]; at 33.0 µM) was 6%. The growth inhibition ([11]; at 100.0 µM) was 98% (active), the growth inhibition ([12]; at 1.2 µM) was -3% and the growth inhibition ([12]; at 3.7 µM) was 0%. The growth inhibition ([12]; at 11.0 µM) was 8%, the growth inhibition ([12]; at 33.0 µM) was 42% and the growth inhibition ([12]; at 100.0 µM) was 98% (active).
With CN1CCN(c2ccc3nc(-c4ccc5nc(-c6ccc(O)cc6)[nH]c5c4)[nH]c3c2)CC1 the growth inhibition ([1]; at 1.2 µM) was 8%, the growth inhibition ([1]; at 3.7 µM) was -1% and the growth inhibition ([1]; at 11.0 µM) was 98% (active). The growth inhibition ([1]; at 33.0 µM) was 38%, the growth inhibition ([1]; at 100.0 µM) was 98% (active) and the growth inhibition ([2]; at 1.2 µM) was 3%. The growth inhibition ([2]; at 3.7 µM) was 5%, the growth inhibition ([2]; at 11.0 µM) was 98% (active) and the growth inhibition ([2]; at 33.0 µM) was 98% (active). For the same molecule, the growth inhibition ([2]; at 100.0 µM) was 97% (active), the growth inhibition ([3]; at 1.2 µM) was -7% and the growth inhibition ([3]; at 3.7 µM) was -12%. For the same molecule, the growth inhibition ([3]; at 11.0 µM) was 83% (active), the growth inhibition ([3]; at 33.0 µM) was 97% (active) and the growth inhibition ([3]; at 100.0 µM) was 97% (active). For the same molecule, the growth inhibition ([4]; at 1.2 µM) was 6%, the growth inhibition ([4]; at 3.7 µM) was 13% and the growth inhibition [4, 16] was 88% (active). The growth inhibition ([4]; at 11.0 µM) was 98% (active), the growth inhibition ([4]; at 33.0 µM) was 98% (active) and the growth inhibition [4, 17] was 99% (active). For the same molecule, the growth inhibition ([4]; at 50.0 µM) was 99% (active), the growth inhibition ([4]; at 100.0 µM) was 98% (active) and the growth inhibition ([5]; at 1.2 µM) was -4%. For the same molecule, the growth inhibition ([5]; at 3.7 µM) was -17%, the growth inhibition [5, 16] was 63% and the growth inhibition ([5]; at 11.0 µM) was 97% (active). For the same molecule, the growth inhibition ([5]; at 33.0 µM) was 97% (active), the growth inhibition [5, 17] was 99% (active) and the growth inhibition ([5]; at 50.0 µM) was 99% (active). For the same molecule, the growth inhibition ([5]; at 100.0 µM) was 97% (active), the growth inhibition ([6]; at 1.2 µM) was -16% and the growth inhibition ([6]; at 3.7 µM) was -16%. The growth inhibition ([6]; at 11.0 µM) was 97% (active), the growth inhibition ([6]; at 33.0 µM) was 97% (active) and the growth inhibition ([6]; at 100.0 µM) was 97% (active). For the same molecule, the growth inhibition [13, 16] was 43%, the growth inhibition [13, 17] was 99% (active) and the growth inhibition ([13]; at 50.0 µM) was 99.2% (active). For the same molecule, the growth inhibition [14, 16] was 45%, the growth inhibition [14, 17] was 99% (active) and the growth inhibition ([14]; at 50.0 µM) was 97.8% (active). For the same molecule, the growth inhibition ([8]; at 1.2 µM) was -10%, the growth inhibition ([8]; at 3.7 µM) was -1% and the growth inhibition [8, 16] was 84% (active). For the same molecule, the growth inhibition ([8]; at 11.0 µM) was 97% (active), the growth inhibition ([8]; at 33.0 µM) was 98% (active) and the growth inhibition [8, 17] was 99% (active). For the same molecule, the growth inhibition ([8]; at 50.0 µM) was 99.2% (active), the growth inhibition ([8]; at 100.0 µM) was 97% (active) and the growth inhibition ([9]; at 1.2 µM) was -17%. The growth inhibition ([9]; at 3.7 µM) was -27%, the growth inhibition ([9]; at 11.0 µM) was 97% (active) and the growth inhibition ([9]; at 33.0 µM) was 98% (active). For the same molecule, the growth inhibition ([9]; at 100.0 µM) was 98% (active), the growth inhibition ([10]; at 1.2 µM) was -10% and the growth inhibition ([10]; at 3.7 µM) was -15%. The growth inhibition ([10]; at 11.0 µM) was 98% (active), the growth inhibition ([10]; at 33.0 µM) was 97% (active) and the growth inhibition ([10]; at 100.0 µM) was 97% (active). The growth inhibition ([11]; at 1.2 µM) was -5%, the growth inhibition ([11]; at 3.7 µM) was 2% and the growth inhibition ([11]; at 11.0 µM) was 98% (active). The growth inhibition ([11]; at 33.0 µM) was 98% (active), the growth inhibition ([11]; at 100.0 µM) was 97% (active) and the growth inhibition [15, 16] was 71% (active). For the same molecule, the growth inhibition [15, 17] was 99% (active), the growth inhibition ([15]; at 50.0 µM) was 99.2% (active) and the growth inhibition ([12]; at 1.2 µM) was -12%. For the same molecule, the growth inhibition ([12]; at 3.7 µM) was -29%, the growth inhibition ([12]; at 11.0 µM) was 97% (active) and the growth inhibition ([12]; at 33.0 µM) was 97% (active). The growth inhibition ([12]; at 100.0 µM) was 97% (active).
